The values that follow come from PubChem BioAssay (NCI).

Structures are written as SMILES. About 83,000 compounds went through this panel and 20% of them were active in at least one assay; those are over-represented in the sample as a whole.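 Results are percent growth after 48 hours of single-concentration exposure. 100 means growth as in untreated cells, lower positive values show inhibition; negative values down to -100 show cell death.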 Unmarked numbers belong to inactive results. Calls of active or inactive are those of the source. Rule for the calls: active = growth percent below 10; inactive = the rest.

Among the test systems are SR leukemia; RPMI-8226 leukemia; OVCAR-8 ovarian; OVCAR-5 ovarian; OVCAR-4 ovarian; SK-OV-3 ovarian; IGROV1 ovarian; OVCAR-3 ovarian; HS 578T breast; NCI/ADR-RES ovarian.
Common to all, as to assay: NCI-60 one-dose screen, 48 h (100 = growth as untreated, 0 = no growth, -100 = all killed)
Common to all, as to conditions: 10 µM unless noted

For `Clc1ccc(N/N=C(/c2ccccc2)c2ccccn2)nc1`, the growth in the assay with SR leukemia was 26.1%; with RPMI-8226 leukemia, 29.3%; in the assay on OVCAR-8 ovarian it was 33.5%; with OVCAR-5 ovarian, 49.3%; with OVCAR-4 ovarian, 24.5%; in the assay with SK-OV-3 ovarian, 26.5%. In addition, the growth in the assay on IGROV1 ovarian was 22.5%; in the assay on OVCAR-3 ovarian, 40.7%; in the assay on HS 578T breast, 80.6%; in the assay on NCI/ADR-RES ovarian, 5.2% (active).

With `COc1ccc(-n2nnnc2-c2cn[nH]c2C(F)(F)F)cc1`, the growth with SR leukemia was 73.4%; in the assay on RPMI-8226 leukemia it was 92.1%; with OVCAR-8 ovarian it was 95.5%; in the assay on OVCAR-5 ovarian, 108%; in the assay with OVCAR-4 ovarian, 79.1%; in the assay with SK-OV-3 ovarian it was 103%. The growth is -28.4% (active) in the assay with IGROV1 ovarian, 104% in the assay on OVCAR-3 ovarian, 101% in the assay with HS 578T breast and 129% in the assay with NCI/ADR-RES ovarian.

In the case of `C=CCSc1nnc(COc2ccc3c(C)c(Cc4ccccc4)c(=O)oc3c2C)o1`, the growth in the assay on SR leukemia is 77.7%; in the assay with RPMI-8226 leukemia it was 99.9%; with OVCAR-8 ovarian, 97.6%; in the assay on OVCAR-5 ovarian it was 104%; in the assay on OVCAR-4 ovarian, 96.1%; in the assay on SK-OV-3 ovarian, 108%. In addition, the growth in the assay on IGROV1 ovarian is 112%; in the assay with OVCAR-3 ovarian, 108%; in the assay with HS 578T breast, 94.5%; in the assay on NCI/ADR-RES ovarian it was 98%.

On to `Oc1ccc(N=Nc2ccc(N=Nc3ccccc3)cc2)cc1`, for which the growth in the assay on SR leukemia was 43.1%; in the assay on RPMI-8226 leukemia, 24.8%; in the assay with OVCAR-8 ovarian, 23.1%; in the assay on OVCAR-5 ovarian it was 79.3%; with OVCAR-4 ovarian, 76%; with SK-OV-3 ovarian, 42.6%. In addition, the growth in the assay with IGROV1 ovarian is 53.6%; with OVCAR-3 ovarian, 18.3%; in the assay with HS 578T breast, 91.8%; in the assay on NCI/ADR-RES ovarian, 43.4%.

Turning to `O=C(Nc1ccccc1)Nc1ccc(Nc2ncnc3sc4c(c23)CCCC4)cc1`, the growth was 97.9% in the assay with SR leukemia; 99.3% in the assay with RPMI-8226 leukemia; 107% with OVCAR-8 ovarian; 119% in the assay on OVCAR-5 ovarian; 107% in the assay with OVCAR-4 ovarian; 99.6% with SK-OV-3 ovarian. Besides, the growth in the assay on IGROV1 ovarian was 107%; with OVCAR-3 ovarian, 103%; in the assay on HS 578T breast it was 85.3%; in the assay on NCI/ADR-RES ovarian it was 107%.

As for `O=C(/C=C\c1ccccc1Cl)c1ccccc1`, the growth in the assay on SR leukemia was 67.6%; in the assay with RPMI-8226 leukemia, 66%; in the assay on OVCAR-8 ovarian, 104%; in the assay on OVCAR-5 ovarian it was 89.8%; in the assay on OVCAR-4 ovarian, 89.8%; in the assay with SK-OV-3 ovarian it was 107%. The growth in the assay on IGROV1 ovarian is 111%; with OVCAR-3 ovarian, 99.5%; in the assay on HS 578T breast, 111%; in the assay with NCI/ADR-RES ovarian, 101%.

Regarding `Oc1ccccc1/C=N/N=C/c1c(O)ccc2ccccc12`, the growth in the assay on SR leukemia is 55.4%; with RPMI-8226 leukemia it was 96.6%; with OVCAR-8 ovarian, 80.6%; in the assay on OVCAR-5 ovarian, 102%; in the assay on OVCAR-4 ovarian, 85.4%; with SK-OV-3 ovarian it was 90.8%. Moreover, the growth in the assay with IGROV1 ovarian is 47.9%; with OVCAR-3 ovarian it was 80.5%; in the assay with HS 578T breast, 101%; in the assay on NCI/ADR-RES ovarian, 92.5%.

`O=C(Nc1ccc(-n2cc(-c3ccncc3)c(-c3ccc(Cl)c(O)c3)n2)cc1)c1ccc(Cl)c(C(F)(F)F)c1`: the growth was -13.4% (active) with SR leukemia; -42.7% (active) in the assay with RPMI-8226 leukemia; -1.91% (active) with OVCAR-8 ovarian; 52.6% in the assay with OVCAR-5 ovarian; 40.6% in the assay on OVCAR-4 ovarian; 14.4% in the assay on SK-OV-3 ovarian. Moreover, the growth in the assay with IGROV1 ovarian is 27.5%; with OVCAR-3 ovarian it was -24.9% (active); in the assay with HS 578T breast it was -53.7% (active); with NCI/ADR-RES ovarian, 29.4%.

In the case of `CC(=O)Nc1ccc(C(=O)/C=C/c2ccc(N(C)C)cc2)cc1`, the growth is 96.6% with SR leukemia; 102% with RPMI-8226 leukemia; 102% with OVCAR-8 ovarian; 106% with OVCAR-5 ovarian; 109% with OVCAR-4 ovarian; 101% with SK-OV-3 ovarian. For the same compound, the growth is 95.4% in the assay with IGROV1 ovarian, 105% with OVCAR-3 ovarian, 101% in the assay with HS 578T breast and 99.3% in the assay with NCI/ADR-RES ovarian.

With `COc1ccc(C(=O)NCCNc2nccc(-c3c(-c4ccc(F)cc4)nc4sccn34)n2)cc1`, the growth in the assay on SR leukemia is 44.1%; in the assay with RPMI-8226 leukemia it was 40.5%; in the assay with OVCAR-8 ovarian it was 49.4%; with OVCAR-5 ovarian, 62.4%; with OVCAR-4 ovarian it was 80.5%; in the assay with SK-OV-3 ovarian, 70.6%. In addition, the growth is 31% in the assay with IGROV1 ovarian, 80.7% with OVCAR-3 ovarian, 28.7% in the assay with HS 578T breast and 62.3% in the assay on NCI/ADR-RES ovarian.

Regarding `COc1cc(-c2nn(-c3ccc(NC(=O)Nc4ccc(Cl)c(Cl)c4)cc3)cc2-c2ccncc2)ccc1Cl`, the growth in the assay on SR leukemia was 6.61% (active); with RPMI-8226 leukemia it was -15.3% (active); in the assay with OVCAR-8 ovarian, 29.1%; in the assay with OVCAR-5 ovarian, 72.8%; in the assay on OVCAR-4 ovarian, 36.7%; in the assay on SK-OV-3 ovarian, 62.8%. In addition, the growth in the assay on IGROV1 ovarian was 36.9%; in the assay on OVCAR-3 ovarian, 24.1%; in the assay with HS 578T breast, -26.9% (active); in the assay on NCI/ADR-RES ovarian, 16.1%.

Turning to `C=CC1CN2CCC1CC2C(O)c1ccnc2ccc(OC)cc12` (stereo not given), the growth in the assay on SR leukemia is 113%; in the assay on RPMI-8226 leukemia it was 108%; in the assay with OVCAR-8 ovarian, 88.4%; in the assay with OVCAR-5 ovarian it was 93.1%; in the assay with OVCAR-4 ovarian it was 102%; in the assay on SK-OV-3 ovarian it was 93.9%. The growth in the assay on IGROV1 ovarian was -5.34% (active); in the assay with OVCAR-3 ovarian, 105%; with HS 578T breast, 99.9%; in the assay on NCI/ADR-RES ovarian, 107%.

Turning to `COc1ccc(/C=C2\CCCC3=C2N=C2SC=NN2C3c2ccc(OC)c(OC)c2)cc1OC` (stereo not given), the growth with SR leukemia was 34.3%; with RPMI-8226 leukemia, -14.8% (active); with OVCAR-8 ovarian, 9.01% (active); in the assay with OVCAR-5 ovarian, 59.7%; in the assay on OVCAR-4 ovarian, 49.1%; in the assay with SK-OV-3 ovarian it was 81.9%. Also, the growth in the assay on IGROV1 ovarian was 47.8%; in the assay with OVCAR-3 ovarian it was 37.8%; in the assay on HS 578T breast it was 86.4%; with NCI/ADR-RES ovarian, 21.4%.
